From PubChem BioAssay (NCI)
About 79,000 compounds went through this panel and 15% of them were active in at least one assay; those are over-represented in the sample as a whole. Calls of active or inactive are those of the source. Cut-off read from the data, not from the text of the source: active = growth inhibition above about 70%; inactive = the rest.

Key:
[1] = NCI Yeast Anticancer Drug Screen. Data for the rad52 strain (AID 147);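 note: 0% = growth of vehicle-treated control cultures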; settings: S. cerevisiae rad52 mutant growth inhibition, stronger effect = higher value
In short: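 Screen used a yeast mutant impaired in DNA repair. After compound exposure, growth was measured. Values reflect inhibition compared with vehicle-treated cells.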

[2] = NCI Yeast Anticancer Drug Screen. Data for the wt1 strain (AID 149);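 note: 0% = growth of vehicle-treated wt1 cultures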; settings: S. cerevisiae wt1 strain (SPY 50644) growth inhibition, stronger effect = higher value
In short: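 wt1 yeast, compound-treated; % growth inhibition vs vehicle control.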

[3] = NCI Yeast Anticancer Drug Screen. Data for the rad50EPP+ strain (AID 151);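 note: 0% = growth of vehicle-treated control cultures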; settings: S. cerevisiae rad50 mutant strain, stronger effect = higher value
In short: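 Exposing the rad50EPP+ strain to each compound, growth was compared with vehicle-only cultures to give inhibition.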

[4] = NCI Yeast Anticancer Drug Screen. Data for the mgt1 strain (AID 153); settings: S. cerevisiae mgt1 mutant growth inhibition, stronger effect = higher value
In short: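 Genetically defined yeast (mgt1) treated with compound; inhibition of growth expressed against vehicle-treated controls.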

[5] = NCI Yeast Anticancer Drug Screen. Data for the rad50 strain (AID 155);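 note: 0% = growth of vehicle-only cultures of the same strain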; settings: S. cerevisiae rad50 strain growth inhibition, stronger effect = higher value
In short: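 Genetically altered yeast (DNA repair pathway); compound treatment; growth inhibition vs vehicle ctrl.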

[6] = NCI Yeast Anticancer Drug Screen. Data for the mec2-1 strain (AID 157); settings: S. cerevisiae mec2-1 strain, stronger effect = higher value
In short: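 Readout is yeast growth inhibition, normalised to vehicle-treated controls, in the mec2-1 strain exposed to compound.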

[7] = NCI Yeast Anticancer Drug Screen. Data for the rad14 strain (AID 159);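 note: 0% = growth of vehicle-treated control cultures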; settings: S. cerevisiae rad14 strain growth inhibition, stronger effect = higher value
In short: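 Test compounds were applied to a repair-deficient yeast strain. Its growth was then compared with that of cultures given vehicle alone, and inhibition was expressed relative to those controls.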

[8] = NCI Yeast Anticancer Drug Screen. Data for the sgs1 mgt1 strain (AID 161);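 note: 0% = growth of cultures given vehicle only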; settings: S. cerevisiae sgs1 mgt1 strain, stronger effect = higher value
In short: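 Compounds are added to genetically altered yeast, and growth is compared with cultures given vehicle alone to give percent inhibition.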

[9] = NCI Yeast Anticancer Drug Screen. Data for the CLN2oe strain (AID 163);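 note: 0% = growth of vehicle-only control cultures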; settings: S. cerevisiae CLN2oe strain, stronger effect = higher value
In short: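 Values reflect how much compound exposure reduced yeast growth, referenced to vehicle-exposed cells. Assay organism is a strain with a defined genetic change affecting cell-cycle control.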

[10] = NCI Yeast Anticancer Drug Screen. Data for the cln2 rad14 strain (AID 165);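 note: 0% = growth equal to vehicle treated cultures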; settings: S. cerevisiae cln2 rad14 strain, stronger effect = higher value
In short: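 Relative to vehicle controls, growth inhibition of compound-treated cln2 rad14 yeast was recorded.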

[11] = NCI Yeast Anticancer Drug Screen. Data for the bub3 strain (AID 167); settings: S. cerevisiae bub3 mutant strain, stronger effect = higher value
In short: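 Yeast carrying a defined mutation is treated with each compound, and growth is compared with that of vehicle-exposed cells to give inhibition.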

[12] = NCI Yeast Anticancer Drug Screen. Data for the wt2 strain (AID 169);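 note: 0% = growth of vehicle-treated yeast cultures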; settings: S. cerevisiae wt2 strain growth inhibition, stronger effect = higher value
In short: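 Values express reduction in yeast growth under compound treatment, referenced to vehicle-treated cells.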

[13] = NCI Yeast Anticancer Drug Screen. Data for the mlh1 strain (AID 171);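 note: 0% = growth of vehicle-treated control cultures of the same strain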; settings: S. cerevisiae mlh1 strain growth inhibition, stronger effect = higher value
In short: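 Steps: expose the defined-mutant yeast strain to compound; expose a parallel culture to vehicle; measure growth; express compound effect as inhibition relative to the vehicle culture.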

[14] = NCI Yeast Anticancer Drug Screen. Data for the sgs1 strain (AID 173);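 note: 0% = growth of vehicle-only control cultures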; settings: S. cerevisiae sgs1 mutant, stronger effect = higher value
In short: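 Treat defined-mutant yeast with compound; measure growth; calculate inhibition relative to vehicle-treated cells.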

[15] = NCI Yeast Anticancer Drug Screen. Data for the mlh1 rad18 strain (AID 175); settings: S. cerevisiae mlh1 rad18 strain growth inhibition, stronger effect = higher value
In short: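 Test agents were incubated with a yeast strain of defined genotype (DNA damage repair defect). Inhibition of growth was derived by comparison with vehicle-exposed cultures.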

[16] = NCI Yeast Anticancer Drug Screen. Data for the rad18 strain (AID 177); settings: S. cerevisiae rad18 mutant growth inhibition, stronger effect = higher value
In short: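 A genetically defined yeast mutant impaired in DNA damage repair was treated with test compounds, then its growth was measured against cultures receiving vehicle alone.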

[17] = at 5.0 µM (retest, dose inferred, filed as 0.5)
[18] = at 50.0 µM (retest, dose inferred, filed as 5.0)

Measured: growth inhibition

CC1=C(N2CC2)C(=O)c2ccccc2C1=O
active: [1]; at 100.0 µM 97% | [3]; at 33.0 µM 79% | [3]; at 100.0 µM 96% | [5]; at 33.0 µM 70% | [5]; [18] 84% | [5]; at 100.0 µM 97% | [7]; at 100.0 µM 92% | [8]; [18] 72% | [14]; at 100.0 µM 96% | [16]; at 3.7 µM 72% | [16]; at 11.0 µM 91% | [16]; at 33.0 µM 96% | [16]; at 100.0 µM 98%
inactive: [1]; at 1.2 µM 1% | [1]; at 3.7 µM 11% | [1]; at 11.0 µM 22% | [1]; at 33.0 µM 69% | [2]; at 1.2 µM -5% | [2]; at 3.7 µM -6% | [2]; at 11.0 µM -6% | [2]; at 33.0 µM -2% | [2]; at 100.0 µM 41% | [3]; at 1.2 µM 5% | [3]; at 3.7 µM 16% | [3]; at 11.0 µM 48% | [4]; at 1.2 µM 0% | [4]; at 3.7 µM -49% | [4]; at 11.0 µM 2% | [4]; at 33.0 µM 13% | [4]; at 100.0 µM 36% | [5]; at 1.2 µM 1% | [5]; at 3.7 µM 1% | [5]; [17] -103% | [5]; at 11.0 µM 23% | [5]; at 50.0 µM 53.7% | [6]; at 1.2 µM 4% | [6]; at 3.7 µM 3% | [6]; [17] -46% | [6]; at 11.0 µM 6% | [6]; at 33.0 µM 11% | [6]; [18] 4% | [6]; at 50.0 µM 19.8% | [6]; at 100.0 µM 49% | [7]; at 1.2 µM 2% | [7]; at 3.7 µM 3% | [7]; at 11.0 µM 14% | [7]; at 33.0 µM 32% | [8]; [17] -41% | [8]; at 50.0 µM 43% | [9]; at 1.2 µM -1% | [9]; at 3.7 µM 0% | [9]; at 11.0 µM 0% | [9]; at 33.0 µM 2% | [9]; at 100.0 µM 39% | [10]; [17] -60% | [10]; [18] 48% | [10]; at 50.0 µM -6.55% | [11]; at 1.2 µM -3% | [11]; at 3.7 µM -2% | [11]; [17] -64% | [11]; at 11.0 µM 2% | [11]; at 33.0 µM 16% | [11]; [18] 16% | [11]; at 50.0 µM -8.05% | [11]; at 100.0 µM 66% | [12]; at 1.2 µM 0% | [12]; at 3.7 µM 1% | [12]; at 11.0 µM 2% | [12]; at 33.0 µM 0% | [12]; at 100.0 µM 34% | [13]; at 1.2 µM 7% | [13]; at 3.7 µM -3% | [13]; at 11.0 µM 2% | [13]; at 33.0 µM 9% | [13]; at 100.0 µM 64% | [14]; at 1.2 µM 0% | [14]; at 3.7 µM 10% | [14]; at 11.0 µM 36% | [14]; at 33.0 µM 67% | [15]; [17] -99% | [15]; [18] 65% | [15]; at 50.0 µM 46.2% | [16]; at 1.2 µM 36%

OC1CCCC2CCC[N-]C12.OC1CCCC2CCC[N-]C12.[O]=[V][OH] (stereo unspecified)
inactive: [1]; at 1.2 µM 54% | [2]; at 1.2 µM -4% | [2]; at 3.7 µM 67% | [3]; at 1.2 µM 47% | [4]; at 1.2 µM 24% | [5]; at 1.2 µM 47% | [6]; at 1.2 µM 3% | [6]; [18] 66% | [7]; at 1.2 µM 8% | [8]; [17] 19% | [9]; at 1.2 µM -12% | [10]; [17] 46% | [11]; at 1.2 µM 10% | [12]; at 1.2 µM -17% | [12]; at 3.7 µM 68% | [13]; at 1.2 µM -25% | [13]; at 3.7 µM 50% | [14]; at 1.2 µM 17% | [14]; at 3.7 µM 69% | [15]; [18] 64%
active: [1]; at 3.7 µM 98% | [1]; at 11.0 µM 98% | [1]; at 33.0 µM 97% | [1]; at 100.0 µM 97% | [2]; at 11.0 µM 85% | [2]; at 33.0 µM 93% | [2]; at 100.0 µM 96% | [3]; at 3.7 µM 96% | [3]; at 11.0 µM 96% | [3]; at 33.0 µM 95% | [3]; at 100.0 µM 95% | [4]; at 3.7 µM 88% | [4]; at 11.0 µM 98% | [4]; at 33.0 µM 97% | [4]; at 100.0 µM 97% | [5]; at 3.7 µM 95% | [5]; [17] 99% | [5]; at 11.0 µM 95% | [5]; at 33.0 µM 95% | [5]; [18] 97% | [5]; at 50.0 µM 86.8% | [5]; at 100.0 µM 95% | [6]; at 3.7 µM 86% | [6]; [17] 99% | [6]; at 11.0 µM 98% | [6]; at 33.0 µM 98% | [6]; at 50.0 µM 90.1% | [6]; at 100.0 µM 96% | [7]; at 3.7 µM 89% | [7]; at 11.0 µM 98% | [7]; at 33.0 µM 97% | [7]; at 100.0 µM 97% | [8]; [18] 98% | [8]; at 50.0 µM 91.5% | [9]; at 3.7 µM 78% | [9]; at 11.0 µM 93% | [9]; at 33.0 µM 95% | [9]; at 100.0 µM 96% | [10]; [18] 97% | [10]; at 50.0 µM 79.8% | [11]; at 3.7 µM 89% | [11]; [17] 99% | [11]; at 11.0 µM 98% | [11]; at 33.0 µM 98% | [11]; [18] 95% | [11]; at 50.0 µM 90.8% | [11]; at 100.0 µM 97% | [12]; at 11.0 µM 92% | [12]; at 33.0 µM 93% | [12]; at 100.0 µM 96% | [13]; at 11.0 µM 79% | [13]; at 33.0 µM 88% | [13]; at 100.0 µM 95% | [14]; at 11.0 µM 83% | [14]; at 33.0 µM 89% | [14]; at 100.0 µM 94% | [15]; [17] 99% | [15]; at 50.0 µM 86.8%
